# Data taken from paper PMC10668032, “Altered binding affinity of SIX1-Q177R correlates with enhanced WNT5A and WNT pathway effector expression in Wilms tumor”.
# Whole data set: some 33,000 sequences, median “e-score” near -0.05, cut for the highest 2% near 0.38. Shown is part of a subset that was picked to be rich in the highest values.
# Biological target: T1, SIX1-Q177R homeodomain (human, UniProt Q15475 108-198, Q177R)
# T1 sequence: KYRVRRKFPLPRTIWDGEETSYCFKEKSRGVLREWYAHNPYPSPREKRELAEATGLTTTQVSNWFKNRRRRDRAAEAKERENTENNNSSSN
# Test: universal protein binding microarray; Universal all-10-mer PBM (8x60K, AMADID 030236), 300 nM GST-tagged protein, Alexa Fluor 488 anti-GST; buffer, salt, pH and temperature not stated (as in Berger); high values mean tight binding
# Conditions: protein: ivt; tags: N-terminal GST; dsDNA, one strand shown
# How it was run: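 GST-tagged homeodomains were made by in vitro transcription/translation and quantified by anti-GST western blot against a recombinant GST standard curve. They were applied in duplicate at 300 nM final concentration to universal 'all 10-mer' protein binding microarrays (8×60K format). Binding was quantified as 8-mer E-scores with the Universal PBM Analysis Suite.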
row,Sequence,binding signal [E-score]
1,CACGACCG,0.225 ± 0.0274
2,CCACCTTC,0.19 ± 0.00382
3,AGCTCGTG,0.244 ± 0.0101
4,GTATACCA,0.152 ± 0.0219
5,GCGGTCGA,0.152 ± 0.00747
6,CCCCTGAG,0.16 ± 0.00444
7,CACCAGGG,0.284 ± 0.0249
8,GTGCTCTA,0.221 ± 0.0342
9,AACACAGT,0.158 ± 0.0584
10,GGGGTGAA,0.154 ± 0.0542
11,ACCCCTAC,0.294 ± 0.0164
12,GGGAGTCA,0.221 ± 0.0066
13,AGGTGTAA,0.463 ± 0.021
14,ACACTAGA,0.318 ± 0.0323
15,CACTTATG,0.161 ± 0.0539
16,GCGTTACA,0.201 ± 0.00911
17,AATATACA,0.18 ± 0.0323
18,CACTTACG,0.206 ± 0.0274
19,GCTGATAC,0.243 ± 0.0143
20,AGAAGGTG,0.302 ± 0.0205
21,GAGTGTCC,0.406 ± 0.00513
22,ACCCTACG,0.164 ± 0.0266
23,ACAAGTGT,0.344 ± 0.0292
24,GCGAGACA,0.249 ± 0.00462
25,CACCGCCG,0.375 ± 0.0128

row,Sequence,binding signal [E-score]
1,TACGGACA,0.168 ± 0.019
2,AACTACCC,0.151 ± 0.011
3,CGGACACA,0.226 ± 0.0432
4,GCCGGGTA,0.197 ± 0.033
5,CACGAGTG,0.317 ± 0.0328
6,CCACACTC,0.308 ± 0.014
7,CGGGTGTA,0.47551 ± 0.00024
8,AAGGGTCG,0.188 ± 0.0266
9,TGGAGTAA,0.233 ± 0.068
10,CGTGTACA,0.427 ± 0.00703
11,GGTGCTTA,0.234 ± 0.00599
12,CAGCACCG,0.242 ± 0.0129
13,CTCGGCAC,0.194 ± 0.0445
14,CACGGGCG,0.204 ± 0.0346
15,ATTCGCAA,0.162 ± 0.0131
16,GAGCACCC,0.283 ± 0.0502
17,GGTGTCCA,0.48 ± 0.00796
18,CCTCTCGA,0.17 ± 0.0627
19,CACGTCCC,0.165 ± 0.0267
20,GTGTTTCA,0.357 ± 0.00873
21,ACACCACT,0.4835 ± 0.00239
22,ACACGACG,0.368 ± 0.0133
23,CTTAGGGA,0.151 ± 0.0622
24,ATATAGTG,0.265 ± 0.00494
25,GGTGTAAC,0.482 ± 0.00603

row,Sequence,binding signal [E-score]
1,CACGGCCC,0.215 ± 0.0365
2,AGCACCAA,0.196 ± 0.00899
3,ACGCGGTG,0.334 ± 0.012
4,CTGAGCAC,0.254 ± 0.0174
5,ACTTAGGG,0.181 ± 0.0198
6,ACTGTGTC,0.155 ± 0.074
7,AATAACAC,0.426 ± 0.0299
8,AAGGTGCA,0.222 ± 0.0217
9,CGAGTACA,0.28 ± 0.0111
10,GTCGTACA,0.26 ± 0.00478
11,GACGCCGC,0.151 ± 0.0247
12,CCGACCAC,0.192 ± 0.0175
13,ATTAACAC,0.416 ± 0.0363
14,ACCGGTAT,0.212 ± 0.02
15,ATGTCGTG,0.222 ± 0.0295
16,GTGTACGA,0.43943 ± 0.000382
17,AGGGTATA,0.199 ± 0.0079
18,CGTGTTTC,0.339 ± 0.0138
19,AGCCACAC,0.208 ± 0.0231
20,ACAGTGTA,0.381 ± 0.0259
21,CCGCGCGG,0.172 ± 0.0537
22,ACCCCCTC,0.324 ± 0.00733
23,ACACCGAA,0.4689 ± 0.000997
24,ACATCGTG,0.151 ± 0.0256
25,GTCACGAC,0.164 ± 0.0297

row,Sequence,binding signal [E-score]
1,CACACCCG,0.423 ± 0.0208
2,CTCCCCCA,0.176 ± 0.0255
3,GGTTACAC,0.4536 ± 0.000905
4,CACGCAGG,0.264 ± 0.016
5,TAAACACA,0.214 ± 0.0172
6,ACAGACAC,0.392 ± 0.013
7,ACACGGGT,0.4532 ± 0.00279
8,GGTTTAAC,0.1932 ± 0.000396
9,CACGACTG,0.19 ± 0.0173
10,GGATACAA,0.161 ± 0.00762
11,CTTTACCC,0.171 ± 0.0198
12,ACGAGGTG,0.251 ± 0.0125
13,ACTTTACA,0.228 ± 0.0604
14,AGTGGTGC,0.2454 ± 0.00132
15,GAGTAACA,0.24 ± 0.0048
16,CACGTGTA,0.4 ± 0.0127
17,GGAGTCAA,0.2 ± 0.0177
18,AGTTAGGA,0.153 ± 0.019
19,CGGGATCA,0.269 ± 0.00773
20,CCCCCCTA,0.232 ± 0.01
21,TGTATACA,0.283 ± 0.0331
22,AGCACCCT,0.172 ± 0.0259
23,CACACTCG,0.3527 ± 0.00165
24,CGTGTGTA,0.296 ± 0.0261
25,GATTACCC,0.175 ± 0.0203

row,Sequence,binding signal [E-score]
1,CACGCAAA,0.251 ± 0.0233
2,ATACTCCC,0.162 ± 0.0435
3,CAAGACAC,0.4021 ± 0.00161
4,TCGACACA,0.188 ± 0.0429
5,CCACCCCG,0.246 ± 0.0156
6,AAGCACCG,0.175 ± 0.0203
7,GTGAACAC,0.4118 ± 0.00099
8,CTCGCCCC,0.173 ± 0.0101
9,GTGTAAAC,0.445 ± 0.018
10,GGAGTGTA,0.417 ± 0.0148
11,CACACCCA,0.382 ± 0.038
12,CCCGTGTC,0.458 ± 0.00911
13,AACACCAT,0.457 ± 0.0053
14,ACGAGTTA,0.205 ± 0.00221
15,CACACGAC,0.237 ± 0.00357
16,GGTGGGTA,0.165 ± 0.0261
17,GATTACAC,0.451 ± 0.00984
18,CAGTGTAC,0.4035 ± 0.00271
19,GACGCCAC,0.201 ± 0.00624
20,ACACCTGA,0.4477 ± 0.00107
21,TCTACACA,0.194 ± 0.0545
22,GTATCAAC,0.256 ± 0.0174
23,GTGTGACA,0.436 ± 0.0156
24,ACAACACC,0.455 ± 0.00357
25,CACCTTTC,0.195 ± 0.00584

row,Sequence,binding signal [E-score]
1,TAATCACA,0.213 ± 0.0222
2,CAGGTATC,0.328 ± 0.00751
3,ACACCGAT,0.473 ± 0.00479
4,AAGTAATC,0.163 ± 0.0142
5,CGCCGACA,0.209 ± 0.0201
6,ATTACCCC,0.294 ± 0.00817
7,ATACACAG,0.187 ± 0.0325
8,ACCACGTG,0.194 ± 0.00218
9,AGGTGGTG,0.287 ± 0.0143
10,GGTGTGAA,0.427 ± 0.00482
11,CGTACACG,0.405 ± 0.0112
12,CTCCCGCA,0.155 ± 0.0331
13,CCCACCCA,0.204 ± 0.0309
14,CGTGTAAC,0.43 ± 0.0129
15,CACCTGGG,0.2794 ± 0.00115
16,ATACACGG,0.401 ± 0.0111
17,CGACACCC,0.488 ± 0.01
18,GGCGGGTA,0.214 ± 0.0165
19,TCGTGTAA,0.434 ± 0.0291
20,CACCTATA,0.301 ± 0.00719
21,GGTCCGGA,0.161 ± 0.0425
22,CACGGGTC,0.253 ± 0.0022
23,CGCCACAC,0.314 ± 0.0118
24,CACGTCGA,0.177 ± 0.0103
25,ATACCCGC,0.266 ± 0.0158

row,Sequence,binding signal [E-score]
1,CCGAGTCA,0.157 ± 0.00701
2,CCGGTTAC,0.1852 ± 0.000205
3,GGATACCA,0.327 ± 0.00751
4,ACTTACTC,0.179 ± 0.00345
5,ACCCGACG,0.208 ± 0.0142
6,TAACACAA,0.216 ± 0.0241
7,AGACACGC,0.346 ± 0.00786
8,ACCCTAGT,0.269 ± 0.00753
9,ACTCAACA,0.172 ± 0.00693
10,GAGACAAC,0.1522 ± 0.00125
11,ACCCACCA,0.2 ± 0.00308
12,ACACACCT,0.386 ± 0.00817
13,ACTCCTGA,0.206 ± 0.00412
14,CACGTGCA,0.218 ± 0.0109
15,AGGGTAAG,0.152 ± 0.023
16,ACCCCCTA,0.337 ± 0.0127
17,TCAATACA,0.212 ± 0.0334
18,AGGGTATC,0.363 ± 0.0101
19,AGGGAGTG,0.163 ± 0.00586
20,CCCACACG,0.2877 ± 0.0011
21,AACACACT,0.276 ± 0.0133
22,CCCCGAAC,0.181 ± 0.00559
